# From PubChem
# Compounds with a hit are over-represented: about 6.6% of the library has one in this group of screens.
# MPTP block: mitochondrial permeability transition pore inhibitors, primary screen, biochemical, isolated mouse mitochondria, absorbance | Ca2+ swelling absorbance, 30 min | inhibition, % at 10 µM | 360,000 tested, 1.4% active | AID 602449, 2012;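 active means inhibition of 50% or more, scaled per plate between neutral and stimulator controls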;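 further: 0% = DMSO wells given calcium and 100% = 1 mM EGTA wells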
# CSC inhib: cancer stem cell viability inhibitors, primary screen, luminescence; cancer stem cell-like cells viability; AID 2717, 2010; 300,000 tested, 1.1% active; inhibition, % at 7.5 µM; in the data active means inhibition above about 75%; tested in HMLE shEcad cells
# Mdm2-MdmX inh: inhibitors of human Mdm2-MdmX association, primary screen, cell-based, luminescence, split luciferase, SaOS-2, uHTS. Protein Mdm4 (Homo sapiens) + E3 ubiquitin-protein ligase Mdm2 (Homo sapiens), …. SaOS-2 split-luciferase Mdm2/MdmX complementation. inhibition, % at 8 µM. 330,000 tested, 3% active;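 active means inhibition of at least 50% at 8 µM in the primary screen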
# Target sequence (O15151 whole entry, looked up): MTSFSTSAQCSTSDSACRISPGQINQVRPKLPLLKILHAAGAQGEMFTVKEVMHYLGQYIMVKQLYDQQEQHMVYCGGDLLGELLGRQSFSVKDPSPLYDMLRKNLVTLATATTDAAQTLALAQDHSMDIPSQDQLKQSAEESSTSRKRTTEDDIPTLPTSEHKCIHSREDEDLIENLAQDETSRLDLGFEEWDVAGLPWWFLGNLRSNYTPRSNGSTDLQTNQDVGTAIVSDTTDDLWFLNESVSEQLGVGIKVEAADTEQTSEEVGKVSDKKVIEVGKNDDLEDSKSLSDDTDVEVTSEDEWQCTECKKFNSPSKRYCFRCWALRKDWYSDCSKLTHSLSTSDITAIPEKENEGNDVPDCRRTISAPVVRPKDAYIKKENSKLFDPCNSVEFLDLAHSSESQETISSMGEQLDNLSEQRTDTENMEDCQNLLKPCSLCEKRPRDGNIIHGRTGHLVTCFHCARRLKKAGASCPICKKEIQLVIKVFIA
# Target sequence (Q00987 whole entry, looked up): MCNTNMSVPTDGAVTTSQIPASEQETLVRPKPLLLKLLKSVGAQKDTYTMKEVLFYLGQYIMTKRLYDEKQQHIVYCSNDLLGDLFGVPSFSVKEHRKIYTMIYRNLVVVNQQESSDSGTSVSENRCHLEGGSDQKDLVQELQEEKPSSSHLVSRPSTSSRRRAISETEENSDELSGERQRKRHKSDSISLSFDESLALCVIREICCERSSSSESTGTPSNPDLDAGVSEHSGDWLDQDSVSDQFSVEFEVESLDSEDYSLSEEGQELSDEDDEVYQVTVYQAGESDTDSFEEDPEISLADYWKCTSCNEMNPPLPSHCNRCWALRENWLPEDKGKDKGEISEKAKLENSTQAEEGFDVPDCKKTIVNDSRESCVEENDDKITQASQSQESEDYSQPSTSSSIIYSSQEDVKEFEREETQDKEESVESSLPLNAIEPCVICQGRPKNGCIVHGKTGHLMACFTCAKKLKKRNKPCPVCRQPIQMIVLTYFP
# Gli-Sufu block: Gli-Sufu pathway antagonists, primary screen, luciferase luminescence, Sufu-KO-LIGHT cells, uHTS; Sufu-KO-LIGHT fibroblasts, Gli luciferase reporter luminescence; inhibition, % at 5 µM; 340,000 tested, 0.74% active; AID 588413, 2011;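 active means inhibition above about 55%, limit read from the data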;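 further: 0% = DMSO-treated cells and 100% = wells with medium but no cells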
# NR3A LBD binder: binders of NR3A ligand-binding domain, primary screen, biophysical, differential scanning fluorimetry, uHTS | NR3A LBD differential scanning fluorimetry, Tm shift; 0% = protein alone, 100% = glycine-bound protein | Tm shift relative to glycine control, % at 25 µM | 340,000 tested, 2.5% active;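 active means melting temperature shift of at least 10% of the positive control shift, at one fixed dose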
# Beta apoptosis: inhibitors of cytokine-induced beta cell apoptosis, primary screen, luminescence; INS-1E cytokine-induced death, ATP luminescence, 48 h; percent of positive-control rescue, neutral wells zero; 300,000 tested, 0.8% active; protection from apoptosis, % (concentration not given with the values); AID 435005, 2010;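 active means Every replicate reaches about 75%, or at least half do and their mean reaches it too, limit read from the data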;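 further: 0% = cytokine-treated negative control wells and 100% = positive control rescue; higher means more ATP so stronger rescue from cytokine killing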
# Gli-Sufu confirm: Gli-SUFU pathway antagonists, confirmation, single concentration, luciferase luminescence, Sufu-KO-LIGHT cells; AID 602428, 2012; shares compounds with Gli-Sufu block; inhibition, % at 5 µM; Gli luciferase reporter; 2,500 tested, 40% active;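 active means mean inhibition at 5 µM reaching about 45%, limit read from the data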;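 further: plate controls were DMSO-treated cells for no effect and wells lacking cells for full effect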
# SufuKO cytotox: cytotoxicity in Sufu-KO-LIGHT cells, confirmation, cytotoxicity control for Gli-SUFU antagonist project, cell-based, ATP luminescence, single concentration | shares compounds with Gli-Sufu block | cytotoxicity, % at 5 µM | 2,500 tested, 32% active | AID 651994, 2013;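 active means mean cytotoxicity at 5 µM above about 25%, limit read from the data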;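 further: cells exposed to compound overnight for roughly 16 to 18 hours; plate controls were DMSO wells with cells for no effect and medium without cells for full effect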
# Wnt3a cs: Wnt3a reporter signal inhibition, confirmation, counter-screen for Gli-SUFU antagonist project, Wnt-LIGHT cells, luminescence, single concentration. shares compounds with Gli-Sufu block. Wnt3a-driven luciferase reporter. inhibition, % at 6.25 µM. 2,500 tested, 20% active. AID 651995, 2013;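 active means mean inhibition above about 25%, limit read from the data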
# An asterisk follows results filed as active; . = no result shown.
SMILES,MPTP block,CSC inhib,Mdm2-MdmX inh,Gli-Sufu block,NR3A LBD binder,Beta apoptosis,Gli-Sufu confirm,SufuKO cytotox,Wnt3a cs
CCCCC1CC2=C(C(=O)OC(C)(C)O2)C(c2ccc(F)cc2)O1 (centres undefined),-1,.,.,.,.,.,.,.,.
Cc1ccc(-c2noc(CCCC(=O)NCC3CCCO3)n2)cc1 (centres undefined),-1,.,-4,56*,-1,-2,39,8,5
O=C(Cn1c(-c2ccccc2)c[n+]2ccsc12)c1ccc(Br)cc1,2,-10,39,50,-3,27,45*,17,-31
Cc1cc(C)cc(OCC(=O)NCC2CCCO2)c1 (centres undefined),0,-8,9,71*,-1,-1,39,16,38*
O=C(CSC(=S)N1CCOCC1)c1cc2ccccc2oc1=O,0,3,-22,2,1,-2,.,.,.
Cc1ccc(C(=O)NC(=S)Nc2ccccc2N2CCOCC2)cc1C,0,61,29,89*,-397,8,23,14,-37
CCC(=O)N1CCc2cc(S(=O)(=O)CCC(=O)Nc3ccc(C(C)=O)cc3)ccc21,-1,10,14,59*,0,0,19,0,16
Cc1ccc(N2CC(c3nc4ccccc4[nH]3)CC2=O)c(C)c1 (centres undefined),-2,-5,20,50,-2,0,4,-6,10
CC(=O)c1cnc(N2CCCCC2)nc1C,-2,-1,14,56*,-1,1,5,29*,0
O=C(OCC12CC3CC(CC(C3)C1)C2)c1ccc(NCc2cc(O)ccc2O)cc1,1,.,.,78*,12*,.,68*,38*,66*
CCc1cccc(NC(=O)C2CCCN2S(=O)(=O)c2cccc3cccnc23)c1 (centres undefined),0,13,34,52,2,1,2,-4,-15
CCN(CC)c1ccc(C(=O)NNC(=O)CCNC(=O)c2ccccc2)cc1,-2,1,-38,.,0,-3,.,.,.
CC1(C)CC(N2CCN(c3ccccc3)CC2)=CC(=[N+]2CCCC2)C1,2,59,37,83*,-2,97*,86*,35*,38*
Cc1ccc2nc(N(CCCN(C)C)C(=O)CS(=O)(=O)c3ccccc3)sc2c1,47,-7,-17,21,1,.,.,.,.
CN1/C(=C\C(=S)Nc2ccccc2)C(C)(C)c2ccccc21,5,-2,25,65*,0,120*,74*,16,28*
CCCC(=O)Nc1ccc(Sc2ccc([N+](=O)[O-])cc2)cc1,8,24,47,-3,-2,6,.,.,.
COc1cc(C(O)c2nc3ccccc3n2C(C)C)cc(OC)c1OC (centres undefined),0,12,-3,-12,-1,-5,.,.,.
CC(C)C(=O)N1CCC1(C)C(=O)NCc1cc(Cl)ccc1F (centres undefined),-1,.,.,.,.,.,.,.,.
COc1cc2c(c(OC)c1OC)-c1ccc(SC)c(=O)cc1C(NC(=O)C(F)(F)F)CC2 (centres undefined),1,.,.,51,0,.,60*,61*,41*
COc1ccc(-c2cnc3c(c2)CCC3(C#N)C#N)cc1,-1,33,.,52,-8,1,61*,47*,-32
CCCCC(=O)N(C)c1c(C)nc2ccc(C(=O)N3CCN(c4ccccc4)CC3)cn12,-1,.,.,.,.,.,.,.,.
COc1ccccc1OCC(=O)NNC(=O)C1CCN(c2ncnc3sc(C)c(C)c23)CC1,-1,.,32,-8,-2,2,.,.,.
O=C(COC(=O)c1ccc(Cl)nc1)Nc1nnc(-c2ccccc2)o1,-1,0,13,-8,-1,-3,.,.,.
Clc1ccccc1OCc1nnc(-c2ccccc2Br)o1,-1,.,-158,-81,-8,3,.,.,.
Cc1cnc(C(=O)Nc2ccc(OC(F)(F)F)cc2)cn1,1,34,15,-25,-1,10,.,.,.
SMILES,MPTP block,CSC inhib,Mdm2-MdmX inh,Gli-Sufu block,NR3A LBD binder,Beta apoptosis,Gli-Sufu confirm,SufuKO cytotox,Wnt3a cs
CC(=O)Nc1ccc(N2C(=O)CSC2c2c(F)cccc2Cl)cc1 (centres undefined),1,3,1,52,-2,-18,9,13,-15
Cn1cccc1C(=O)NCc1ccccn1,0,.,4,-13,0,.,.,.,.
CCn1c(=NC(=O)c2ccc(S(=O)(=O)N3CCOCC3)cc2)sc2cccc(OC)c21,0,33,4,52,-1,88*,35,21,-2
O=C(CN(C(=O)CNC(=O)c1cccs1)c1cccc(F)c1)NC1CCCC1,0,-13,9,1,0,1,.,.,.
Cc1cccc(C(=O)N[C@H](C(=O)Nc2nccs2)C(C)C)c1,0,-19,6,-6,2,2,.,.,.
CCNC(=O)C[C@@H]1CC[C@H]2[C@@H](COC[C@H](O)CN2C(=O)C2CC2)O1,-2,.,.,.,.,.,.,.,.
CC1CCC(C(C)C)C(OCC(O)CN2CCOCC2)C1 (centres undefined),0,-3,21,54,2,-7,11,4,-18
CC(=O)Nc1ccc(S(=O)(=O)N2CCC(C(N)=O)(N3CCCCC3)CC2)cc1,0,1,3,55*,-2,9,30,-1,14
O=C(Cc1ccc(Cl)cc1)N/N=C/c1ccc(O)c(O)c1,1,.,.,.,.,.,.,.,.
Cc1ccc(S(=O)(=O)c2nc(S(=O)(=O)c3ccc(C)cc3)c(N3CCN(CCO)CC3)s2)cc1,-1,21,44,55*,0,.,23,20,62*
COc1ccc(NC(=O)CCNC(=O)C2CCN(S(=O)(=O)c3ccc(OC)cc3)CC2)cc1,-1,-15,15,-6,0,.,.,.,.
O=C(COc1ccccc1)Nc1cccc(-c2nc3ccccc3[nH]2)c1,12,3,-11,-41,7,2,.,.,.
Cc1ccc(C)c(N2CC(O)(c3cccs3)[N+]3=C2CCCC3)c1 (centres undefined),1,-7,-18,62*,0,7,50*,27*,-14
Nc1ccccc1N=c1ssnc1Cl,0,.,.,-2,-1,.,.,.,.
